What all share (experiment): NCI-60 one-dose screen, 48 h (100 = growth as untreated, 0 = no growth, -100 = all killed)
The test system of assay [1] is NCI-H23 lung. To be noted: 10 µM unless noted.
Assay [2] relates to NCI-H226 lung. To be noted: 10 µM unless noted.
Assay [3] relates to NCI-H322M lung. To be noted: 10 µM unless noted.
For assay [4], the system named is HOP-62 NSCLC. To be noted: 10 µM unless noted.
Assay [5] has as its system NCI-H460 lung. To be noted: 10 µM unless noted.
Assay [6] relates to HOP-92 NSCLC. To be noted: 10 µM unless noted.
Assay [7] concerns NCI-H522 lung. To be noted: 10 µM unless noted.
For assay [8], the system named is A549/ATCC NSCLC. The following applies: 10 µM unless noted.
In assay [9] the test system is 786-0 renal. To be noted: 10 µM unless noted.
Assay [10] deals with COLO 205 colon. The following applies: 10 µM unless noted.
Assay [11] relates to DU-145 prostate. To be noted: 10 µM unless noted.
Assay [12] concerns K-562 leukemia. The following applies: 10 µM unless noted.
Assay [13] deals with MALME-3M melanoma. To be noted: 10 µM unless noted.
Assay [14] has as its system MDA-MB-231 breast. To be noted: 10 µM unless noted.
Assay [15] concerns SF-268 CNS. The following applies: 10 µM unless noted.
In assay [16] the test system is SF-295 CNS. To be noted: 10 µM unless noted.
The subject of assay [17] is SF-539 CNS. The following applies: 10 µM unless noted.
Assay [18] relates to UACC-257 melanoma. To be noted: 10 µM.
Assay [19] deals with M14 melanoma. The following applies: 10 µM unless noted.
The subject of assay [20] is RXF 393 renal. The following applies: 10 µM unless noted.

Structures are written as SMILES. About 83,000 compounds went through this panel and 20% of them were active in at least one assay; those are over-represented in the sample as a whole.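 Growth was measured after 48 h exposure to one concentration of compound in 96-well plates. Values under 10 count as active.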 Values without a mark were called inactive. Calls of active or inactive are those of the source.

With `O=C(Nc1cccc(C(F)(F)F)c1)Nc1ccc(OCc2nnc(-c3ccccc3)o2)c(F)c1`, the growth was 35.7% in [1]; 56.3% in assay [2]; 61.6% in assay [3]; 56.1% in assay [4]; 6.12% (active) in [5]; -8.2% (active) in assay [6]. In addition, the growth is 1.68% (active) in assay [7]; 29.9% in [8]; 60.4% in [9]; 32.6% in [10]; 31.9% in assay [11]; 22.1% in assay [12]. The growth in assay [13] was 53.7%; in assay [14], 42.9%; in assay [15] it was 58.7%; in [16], 17%; in assay [17] it was 27.8%; in assay [18] it was 70%. Besides, the growth in [19] was 40.9%.
In the case of `COc1ccc(C2CC(c3cccs3)=NN2c2ccc(S(=O)(=O)NC(=O)Nc3ccc(C)cc3)cc2)cc1` (stereo not drawn), the growth in [1] was 98.5%; in [2], 110%; in assay [3] it was 104%; in assay [4], 76.9%; in assay [5], 103%; in assay [6], 84.9%. Also, the growth in assay [7] was 91.5%; in assay [8], 102%; in assay [9], 104%; in [10] it was -54.6% (active); in assay [11], 102%; in assay [12], 114%. Also, the growth is 40.6% in assay [13]; 117% in assay [14]; 95.6% in [15]; 100% in assay [16]; 98.3% in [17]; 40.9% in [18]. In assay [19], the growth was 58.4%.
As for `FC(F)(F)c1cccc(-n2nnc3cnc(Nc4ccc(N5CCCCC5)cc4)nc32)c1`, the growth is 66.5% in assay [1]; 92.4% in assay [2]; 90.7% in assay [3]; 98.1% in assay [4]; 12.6% in [5]; 110% in assay [6]. Besides, the growth in assay [7] was 2.95% (active); in assay [8], 20.9%; in [9], 25.3%; in [10], 77.2%; in assay [11], 57.6%; in [12], 67.3%. In addition, the growth was 41.6% in assay [13]; 58.7% in [14]; 55.5% in [15]; 93.6% in assay [16]; 90.7% in assay [17]; 63.4% in assay [18]. The growth in assay [19] is 33.8%.
As to `O=C(Nc1cc(C(F)(F)F)cc(C(F)(F)F)c1)Nc1ccc(OCc2nnc(-c3ccc(Cl)cc3)o2)c(F)c1`, the growth in assay [1] is -5.96% (active); in assay [2] it was 6.03% (active); in assay [3], 19.3%; in [4], 10.3%; in assay [5], 6.63% (active); in [6], -11.9% (active). Besides, the growth in [7] was -22.8% (active); in assay [8], 10.5%; in assay [9], 15.1%; in [10], -84.7% (active); in assay [11] it was 23.8%; in assay [12], 16.1%. The growth in assay [13] is -3.82% (active); in assay [14] it was -17% (active); in assay [15], 25.6%; in [16], 8.71% (active); in assay [17] it was 10.5%; in [18] it was 2.65% (active). In addition, the growth in assay [19] was 18.6%.
`CC(CCc1ccccc1)NC(=O)c1n[nH]c(=O)c2ccccc12` (stereo not drawn): the growth in assay [1] was 116%; in assay [2], 103%; in [3] it was 89.7%; in assay [4], 92.1%; in [5], 110%; in assay [6] it was 61.2%. The growth in assay [7] was 82.4%; in assay [8], 95.8%; in assay [9], 107%; in [10] it was 115%; in assay [11], 110%; in assay [12] it was 77.3%. The growth in assay [13] is 116%; in [14] it was 101%; in assay [20], 144%; in assay [15] it was 112%; in assay [16], 107%; in [17] it was 98.6%. Also, the growth in assay [19] was 104%.
For `O=C(Nc1ccc(F)c(Cl)c1)c1n[nH]c(=O)c2ccccc12`, the growth in assay [1] is 106%; in [2], 97.2%; in assay [3], 113%; in [4], 102%; in [5] it was 107%; in [6], 96.9%. Besides, the growth in assay [7] was 99.6%; in assay [8] it was 91.8%; in [9] it was 115%; in assay [10], 105%; in [11], 131%; in assay [12], 99.8%. Also, the growth in assay [13] is 125%; in assay [14], 98.3%; in [20] it was -29.4% (active); in assay [15], 99.4%; in [16], 84.8%; in [17], 124%. For the same compound, the growth in assay [19] was 115%.
Regarding `c1ccc(CCn2nnc3c(Nc4ccc(N5CCOCC5)cc4)ncnc32)cc1`, the growth is 102% in assay [1]; 90.2% in [2]; 106% in [3]; 91.1% in assay [4]; 89% in [5]; -2.53% (active) in assay [6]. In addition, the growth in assay [7] is 80.2%; in [8], 74.1%; in assay [9], 87.1%; in [10], 90.1%; in assay [11], 105%; in assay [12] it was 27.1%. Also, the growth in assay [13] was 69.2%; in assay [14] it was 78.4%; in assay [15], 107%; in assay [16] it was 94.1%; in assay [17], 82.2%; in assay [18], 68.6%. For the same compound, the growth in assay [19] is 44%.

(Values after PubChem BioAssay (NCI).)
